About 83,000 compounds went through this panel and 20% of them were active in at least one assay; those are over-represented in the sample as a whole.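 Note: values are percent growth. 100 is the growth of untreated cells, values between 100 and 0 indicate rising inhibition; between -100 and 0 indicates cell death.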 Unmarked numbers belong to inactive results. Calls of active or inactive are those of the source. How the source made its calls: active means growth percent below 10; inactive means the rest.
Tests used:
Assay in all cases: NCI-60 one-dose screen, 48 h (100 = growth as untreated, 0 = no growth, -100 = all killed)
Details in all cases: 10 µM unless noted
HCT-15 colon = tested on: HCT-15 colon
HT29 colon = tested on: HT29 colon
SNB-75 CNS = tested on: SNB-75 CNS
SNB-19 CNS = tested on: SNB-19 CNS
U251 CNS = tested on: U251 CNS
PC-3 prostate = tested on: PC-3 prostate
SK-MEL-5 melanoma = tested on: SK-MEL-5 melanoma
UACC-62 melanoma = tested on: UACC-62 melanoma
LOX IMVI melanoma = tested on: LOX IMVI melanoma
SK-MEL-28 melanoma = tested on: SK-MEL-28 melanoma

Compound: c1ccc(-c2oc(-c3ccccc3)c3ccccc23)cc1
- growth (HCT-15 colon): 108%
- growth (HT29 colon): 118%
- growth (SNB-75 CNS): 110%
- growth (SNB-19 CNS): 105%
- growth (U251 CNS): 98.9%
- growth (PC-3 prostate): 82.8%
- growth (SK-MEL-5 melanoma): 104%
- growth (UACC-62 melanoma): 98.6%
- growth (LOX IMVI melanoma): 88.5%
- growth (SK-MEL-28 melanoma): 125%

Compound: CCCCCCCCCCOC(C)=O
- growth (HCT-15 colon): 107%
- growth (HT29 colon): 106%
- growth (SNB-75 CNS): 80.7%
- growth (SNB-19 CNS): 108%
- growth (U251 CNS): 108%
- growth (PC-3 prostate): 93.4%
- growth (SK-MEL-5 melanoma): 107%
- growth (UACC-62 melanoma): 103%
- growth (LOX IMVI melanoma): 108%
- growth (SK-MEL-28 melanoma): 110%

Compound: Cc1cc(C)nc(NS(=O)(=O)c2ccc(Nc3nc4nc(SCc5ccccc5)nc(-c5ccc(O)cc5)c4c(=O)[nH]3)cc2)n1
- growth (HCT-15 colon): 109%
- growth (HT29 colon): 123%
- growth (SNB-75 CNS): 88.3%
- growth (SNB-19 CNS): 74.9%
- growth (U251 CNS): 94.6%
- growth (PC-3 prostate): 67.7%
- growth (SK-MEL-5 melanoma): 99.5%
- growth (UACC-62 melanoma): 83.5%
- growth (LOX IMVI melanoma): 101%
- growth (SK-MEL-28 melanoma): 86.3%

Compound: O=C(CNC(=O)c1cccc2ccccc12)Nc1ccccc1Cc1ccccc1
- growth (HCT-15 colon): 28% [5 µM]
- growth (HT29 colon): 4.74% [5 µM] (active)
- growth (SNB-75 CNS): 32% [5 µM]
- growth (SNB-19 CNS): 54.3% [5 µM]
- growth (U251 CNS): 24.3% [5 µM]
- growth (PC-3 prostate): 31.6% [5 µM]
- growth (SK-MEL-5 melanoma): 34.4% [5 µM]
- growth (UACC-62 melanoma): 51.3% [5 µM]
- growth (LOX IMVI melanoma): 38.2% [5 µM]
- growth (SK-MEL-28 melanoma): 61% [5 µM]

Compound: CCCCCCCCCCCCCCCCNC(=O)Nc1ccc2ccccc2c1
- growth (HCT-15 colon): 103%
- growth (HT29 colon): 107%
- growth (SNB-75 CNS): 98.1%
- growth (SNB-19 CNS): 96.9%
- growth (U251 CNS): 105%
- growth (PC-3 prostate): 91.5%
- growth (SK-MEL-5 melanoma): 99.4%
- growth (UACC-62 melanoma): 92.7%
- growth (LOX IMVI melanoma): 101%
- growth (SK-MEL-28 melanoma): 108%

Compound: O=C(CC1Sc2ccccc2NC1=O)NNc1cccc(Cl)c1Cl (stereo not drawn)
- growth (HCT-15 colon): 97.1%
- growth (HT29 colon): 93.4%
- growth (SNB-75 CNS): 92.2%
- growth (SNB-19 CNS): 77.7%
- growth (U251 CNS): 83.7%
- growth (PC-3 prostate): 70.9%
- growth (SK-MEL-5 melanoma): 85.5%
- growth (UACC-62 melanoma): 85.1%
- growth (LOX IMVI melanoma): 88.8%
- growth (SK-MEL-28 melanoma): 101%

Compound: O=c1sc2ncnc3ncn1c32
- growth (HCT-15 colon): 78%
- growth (HT29 colon): 56.2%
- growth (SNB-75 CNS): 46.1%
- growth (SNB-19 CNS): 97.4%
- growth (U251 CNS): 87.4%
- growth (PC-3 prostate): 75.8%
- growth (SK-MEL-5 melanoma): 89.3%
- growth (UACC-62 melanoma): 56.8%
- growth (LOX IMVI melanoma): 12.7%
- growth (SK-MEL-28 melanoma): 99.6%

Compound: c1ccc(COc2ccc(Nc3ncnc4c3cnn4-c3ccccc3)cc2)cc1
- growth (HCT-15 colon): 72.4%
- growth (HT29 colon): 116%
- growth (SNB-75 CNS): 102%
- growth (SNB-19 CNS): 96%
- growth (U251 CNS): 106%
- growth (PC-3 prostate): 88.5%
- growth (SK-MEL-5 melanoma): 94.3%
- growth (UACC-62 melanoma): 93.3%
- growth (SK-MEL-28 melanoma): 96%

Compound: Cc1sc2nc(N3CCCCC3)[nH]c(=O)c2c1C
- growth (HCT-15 colon): 103%
- growth (HT29 colon): 88.6%
- growth (SNB-75 CNS): 91%
- growth (SNB-19 CNS): 92.4%
- growth (U251 CNS): 92.4%
- growth (PC-3 prostate): 76.4%
- growth (SK-MEL-5 melanoma): 96.9%
- growth (UACC-62 melanoma): 97.5%
- growth (LOX IMVI melanoma): 99%
- growth (SK-MEL-28 melanoma): 103%

Compound: Nc1ccc2c(c1)C(=O)c1cc(Cl)c(Cl)cc1-2
- growth (HCT-15 colon): 103%
- growth (HT29 colon): 104%
- growth (SNB-75 CNS): 68.7%
- growth (SNB-19 CNS): 96.6%
- growth (U251 CNS): 90.4%
- growth (PC-3 prostate): 74.9%
- growth (SK-MEL-5 melanoma): 98%
- growth (UACC-62 melanoma): 77.9%
- growth (LOX IMVI melanoma): 86%
- growth (SK-MEL-28 melanoma): 122%

Compound: COc1cnc2c(c1)C(=O)c1c-2n(CCCN2CCOCC2)c(=O)c2cc(F)ccc12
- growth (HCT-15 colon): 8.29% (active)
- growth (HT29 colon): -27.5% (active)
- growth (SNB-75 CNS): -19.1% (active)
- growth (SNB-19 CNS): 14.5%
- growth (U251 CNS): -27.7% (active)
- growth (PC-3 prostate): 12.1%
- growth (SK-MEL-5 melanoma): -95.1% (active)
- growth (UACC-62 melanoma): -52% (active)
- growth (LOX IMVI melanoma): -50.3% (active)
- growth (SK-MEL-28 melanoma): 18.6%

Compound: Cc1sc2nc(NCc3ccccc3)[nH]c(=O)c2c1C
- growth (HCT-15 colon): 33.2%
- growth (HT29 colon): 13.3%
- growth (SNB-75 CNS): 46.1%
- growth (SNB-19 CNS): 69%
- growth (U251 CNS): 30.8%
- growth (PC-3 prostate): 48.1%
- growth (SK-MEL-5 melanoma): 45.5%
- growth (UACC-62 melanoma): 42.5%
- growth (LOX IMVI melanoma): 53%
- growth (SK-MEL-28 melanoma): 69.5%

Compound: C/C(=C\CCc1ccoc1)CC/C=C(\C)CCCNc1ccc(F)cc1
- growth (HCT-15 colon): 93.3%
- growth (HT29 colon): 78.8%
- growth (SNB-75 CNS): 94.3%
- growth (SNB-19 CNS): 97.7%
- growth (U251 CNS): 94.2%
- growth (PC-3 prostate): 94.9%
- growth (SK-MEL-5 melanoma): 99.9%
- growth (UACC-62 melanoma): 83.8%
- growth (SK-MEL-28 melanoma): 96.6%

Compound: O=C(COc1ccc(/C=C2\Oc3ccc4ccccc4c3C2=O)cc1)c1ccc([N+](=O)[O-])cc1
- growth (HCT-15 colon): 88.4%
- growth (HT29 colon): 109%
- growth (SNB-75 CNS): 91.3%
- growth (SNB-19 CNS): 94.6%
- growth (U251 CNS): 94.4%
- growth (PC-3 prostate): 86.8%
- growth (SK-MEL-5 melanoma): 92.3%
- growth (UACC-62 melanoma): 91.7%
- growth (LOX IMVI melanoma): 35.5%
- growth (SK-MEL-28 melanoma): 106%

Reference: PubChem BioAssay (NCI)
